Source: PubChem BioAssay
BioA inh = blocks M. tuberculosis BioA enzyme activity | AID 602481 | 360,000 tested, 0.096% active | inhibition, % at 9.99 µM | purified M. tuberculosis BioA enzyme, plate reader; in the data active means inhibition above about 40%
GDH-TPI counter = counter-screen for M. tuberculosis FBA inhibitors: GDH-TPI coupled enzymes; GDH-TPI coupled enzyme counterscreen, NADH absorbance; inhibition, % at 4.8 µM; 360,000 tested, 1.2% active; AID 588335; in the data active means inhibition above about 30%
FadD28 FP inh = inhibitors of Mycobacterium tuberculosis FadD28 bisubstrate binding. FadD28 bisubstrate probe binding, fluorescence polarization. inhibition, % at 12.5 µM. 360,000 tested, 0.22% active. AID 588549; in the data active means inhibition above about 8.5%, passing the limit was not always enough
Mtb FBA inh = inhibits M. tuberculosis FBA enzyme; inhibition, % at 1 µM; P9WQA3; 360,000 tested, 2.3% active; purified M. tuberculosis FBA, fluorescence read-out; in the data active means inhibition above about 27%
Target sequence (P9WQA3 whole entry, looked up): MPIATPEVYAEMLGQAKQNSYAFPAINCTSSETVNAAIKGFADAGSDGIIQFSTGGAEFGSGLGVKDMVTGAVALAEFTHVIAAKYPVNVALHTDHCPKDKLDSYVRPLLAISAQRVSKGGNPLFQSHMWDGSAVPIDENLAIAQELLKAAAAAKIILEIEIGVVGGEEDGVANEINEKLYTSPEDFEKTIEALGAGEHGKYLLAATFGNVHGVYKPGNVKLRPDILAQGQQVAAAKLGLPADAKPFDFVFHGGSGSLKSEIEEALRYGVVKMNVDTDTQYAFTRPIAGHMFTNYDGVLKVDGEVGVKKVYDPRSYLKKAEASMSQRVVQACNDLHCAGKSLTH
Rv3671c inh = inhibitors of M. tuberculosis serine protease Rv3671c | 320,000 tested, 0.048% active | inhibition, % at 5.96 µM | P9WHR9; in the data active means inhibition above about 38%;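 further: extracellular domain of Rv3671c used as enzyme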
A number is an active result; - = inactive; . = no result shown; + = active, no number. A selection: hits, their analogues and other compounds. The true share with any hit is near 3%.

SMILES	BioA inh	GDH-TPI counter	FadD28 FP inh	Mtb FBA inh	Rv3671c inh
CC(C)NC(=O)Nc1ccc2c(c1)CC(=O)N([C@@H](C)CO)C[C@H](C)[C@H](CN(C)C)O2	-	.	.	.	.
O=C(c1cccnc1)N1CC[C@H]2[C@H](CO)Nc3ccc(-c4ccccc4)cc3[C@H]21	-	.	.	.	.
O=C(CN1CCCCC1)Nc1nnc(-c2ccc([N+](=O)[O-])cc2)s1	-	41	-	-	-
COc1ccc(-c2nc(C#N)c(N3CCCCCC3)o2)cc1OC	.	31	-	+	-
O=C(/C=C/NCc1cccnc1)c1ccc(-c2ccccc2)cc1	-	36	-	-	-
O=C1CCCC2=C1C(c1ccc(O)cc1)c1c(ccc3ccccc13)N2 (stereo unspecified)	-	-	-	160	-
CCc1cc(=O)oc2c(CNCc3ccc(OC)cc3OC)c(O)c(Cl)cc12	-	-	-	+	-
Cc1cccn2cc(-c3ccc(S(=O)(=O)N4CCOCC4)cc3)nc12	-	-	-	187	-
O=C(N=Nc1c(O)[nH]c2ccccc12)c1ccccc1NS(=O)(=O)c1cccs1	.	34	-	-	-
C[C@@H](C(=O)NCc1ccccc1)[C@@H]1C[C@@]1(C)[C@@H](NC(=O)OCc1ccccc1)c1ccccc1	-	-	-	-	-
Cc1cc(O)c(C=O)c2c1C(=O)Oc1c(CO)c(O)c3c(c1O2)C(O)OC3=O (stereo unspecified)	-	-	18	-	57
CCN(CC)c1ccc(/C=C(\C#N)C(=O)c2ccc(Br)cc2)cc1	.	-	28	-	-
COc1ccccc1NS(=O)(=O)c1cccc(-n2c(O)c(C=Nc3ccccc3C(=O)O)c3ccccc3c2=O)c1	-	-	20	-	-
COc1cc(C#Cc2ccc3cc(CCO)oc(=O)c3c2)cc(OC)c1	-	36	-	-	-
Cn1cccc1/C=N/NC(=O)c1cccnc1	-	48	-	-	-
Nc1ccccc1N=Cc1ccc(-c2cccc(Cl)c2)o1	-	-	-	146	-
O=C(c1cc2cc3ccc(Cl)cc3nc2o1)N1CCC2(CC1)OCCO2	-	39	-	-	-
O=C(Cc1cccs1)N=Nc1c(O)[nH]c2ccccc12	-	-	-	-	-
CC(C)(C)c1ccc(OC(=O)Nc2ccc(O)c(C(=O)O)c2)cc1	-	-	-	80	-
CC(C)CSC1=NSC2=NC(=O)/C(=C\c3coc4ccccc4c3=O)C(=N)N12	.	-	14	-	-
Cc1nnc(C)n1/N=C/c1ccc(-c2ccccc2Cl)o1	-	45.5	.	-	-
COc1ccc(NC(=O)Nc2ccc3c(c2)C(=O)N([C@@H](C)CO)C[C@@H](C)[C@@H](CN(C)C(=O)NC2CCCCC2)OCCCC[C@@H](C)O3)cc1	-	.	.	.	.
Cc1noc(C)c1S(=O)(=O)N(C)C[C@@H]1Oc2ccc(NC(=O)Nc3ccc4c(c3)OCO4)cc2C(=O)N([C@@H](C)CO)C[C@@H]1C	-	.	.	.	.
C/C(=C\COc1cc(=O)[nH]c2ccccc12)CCC(O)C(C)(C)O (stereo unspecified)	-	-	-	-	-
O=C(O)c1cccc(Cn2c(Cl)c(/C=N/NC(=O)c3ccccc3Cl)sc2=O)c1	-	41	-	-	-
SMILES	BioA inh	GDH-TPI counter	FadD28 FP inh	Mtb FBA inh	Rv3671c inh
COc1ccc(C2C(C(C)=O)=C(C)N=c3s/c(=C\c4cc(C)n(C)c4C)c(=O)n32)c(OC)c1 (stereo unspecified)	-	-	11.7	-	-
O=C(CCN1CCN(c2ccccc2)CC1)N/N=C/c1ccc([N+](=O)[O-])o1	-	38	-	-	-
O=c1c2c(nc3c(-c4cccc5ccccc45)c[nH]n13)CCC2	-	-	-	129.4	-
CCS(=O)(=O)Nc1ccc2c(c1)C(=O)N(C)[C@@H]1CC[C@@H](CC(=O)N[C@@H]3CCN(Cc4ccccc4)C3)O[C@H]1CO2	-	.	.	.	.
COc1ccc(/C=C2/SC(=O)N(CCC(=O)Nc3ccc(S(=O)(=O)Nc4nccs4)cc3)C2=O)cc1	.	34	-	-	-
Cn1cc(/C=N/NC(=O)c2cc3cc(Br)ccc3o2)c2ccccc21	-	-	-	-	-
O=C(CC1SC(=O)NC1=O)Oc1ccc(/C=N/NC(=O)c2ccccc2O)cc1 (stereo unspecified)	.	42	-	-	-
C[C@H]1CN([C@@H](C)CO)C(=O)c2cccc(NC(=O)Nc3ccccc3)c2O[C@H]1CN(C)S(C)(=O)=O	-	.	.	.	.
Cc1ccc(NC(=O)CCOc2ccccc2C)cc1F	.	-	-	-	-
COCCOC(=O)N1C(=O)[C@@]2(c3cc(C#Cc4ccc(OC)cc4)ccc31)[C@H](C(=O)N1CCN(c3ncccn3)CC1)[C@H]1C(=O)O[C@H](c3ccccc3)[C@H](c3ccccc3)N1[C@@H]2c1ccc(OCCO)cc1	-	.	.	.	.
C#CCn1c(=NC(=O)c2ccco2)sc2cccc(Cl)c21	.	-	-	-	-
COc1ccc(CN(C)C[C@@H]2Oc3ccc(NC(=O)Nc4c(C)noc4C)cc3C(=O)N([C@@H](C)CO)C[C@@H]2C)cc1	-	.	.	.	.
C=CCc1cccc(CNc2cnc3ccccc3c2)c1O	-	-	-	-	-
